# From article PMC8384837, “Expanding the binding specificity for RNA recognition by a PUF domain”
# Positions count from the first letter of the chain named.
# Columns and labels:
# Assay in all cases: yeast three-hybrid, YBZ-1, SC-Leu-His + 0.5 mM 3-AT, 4 days
# Conditions in all cases: tags: N-Gal4 AD-HA kept; label: inside an RPR1-promoter hybrid RNA with tandem MS2 sites; ssRNA
# [1] = target: PUM1 PUF domain R1-RVI (Homo sapiens, UniProt Q14671 828-1176, S863R;R864V;Q867I)
# In short: (§1)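 Matching RNA elements and Pumilio-1 PUF domain libraries, randomized at the three base-contacting residues of every repeat, were co-expressed from a centromeric plasmid in strain YBZ-1 (LexA–MS2 coat fusion, HIS3 reporter). The repeat regions were PCR-amplified and Illumina-sequenced from cells grown four days on SC-Leu (input) or SC-Leu-His + 0.5 mM 3-AT (selection). The interaction score is the log change in variant frequency from input to selection. It is computed in log2, with a pseudocount of 1 for absent variants.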
# [2] = target: PUM1 PUF domain R1-RSN (Homo sapiens, UniProt Q14671 828-1176, S863R;R864S;Q867N)
# In short: as §1
# [3] = target: PUM1 PUF domain R8-RRG (Homo sapiens, UniProt Q14671 828-1176, N1122R;Y1123R;Q1126G)
# In short: as §1
# [4] = target: PUM1 PUF domain R8-NWK (Homo sapiens, UniProt Q14671 828-1176, Y1123W;Q1126K)
# In short: as §1
# [5] = target: PUM1 PUF domain R7-KHG (Homo sapiens, UniProt Q14671 828-1176, S1079K;N1080H;E1083G)
# In short: as §1
# [6] = target: T1, PUM1 PUF domain R6-FWR (Homo sapiens, UniProt Q14671 828-1176, N1043F;Y1044W;Q1047R)
# T1 sequence: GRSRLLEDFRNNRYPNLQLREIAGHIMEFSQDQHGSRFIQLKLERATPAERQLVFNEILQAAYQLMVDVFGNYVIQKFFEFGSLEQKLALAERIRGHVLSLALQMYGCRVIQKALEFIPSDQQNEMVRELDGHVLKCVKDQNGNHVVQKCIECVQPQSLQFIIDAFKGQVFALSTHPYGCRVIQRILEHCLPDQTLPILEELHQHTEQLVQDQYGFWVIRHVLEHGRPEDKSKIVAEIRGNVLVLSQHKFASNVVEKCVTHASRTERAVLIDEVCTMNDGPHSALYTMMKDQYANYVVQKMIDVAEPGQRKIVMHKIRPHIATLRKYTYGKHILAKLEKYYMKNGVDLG
# In short: as §1
# [7] = target: PUM1 PUF domain R4-PYA (Homo sapiens, UniProt Q14671 828-1176, N971P;H972Y;Q975A)
# In short: as §1
# [8] = target: PUM1 PUF domain R4-PWR (Homo sapiens, UniProt Q14671 828-1176, N971P;H972W;Q975R)
# In short: as §1
# [9] = target: PUM1 PUF domain R7-RPC (Homo sapiens, UniProt Q14671 828-1176, S1079R;N1080P;E1083C)
# In short: as §1
# [10] = target: PUM1 PUF domain R7-RGH (Homo sapiens, UniProt Q14671 828-1176, S1079R;N1080G;E1083H)
# In short: as §1
# [11] = target: PUM1 PUF domain R3-SSK (Homo sapiens, UniProt Q14671 828-1176, C935S;R936S;Q939K)
# In short: as §1
# [12] = target: PUM1 PUF domain R3-GRS (Homo sapiens, UniProt Q14671 828-1176, C935G;Q939S)
# In short: as §1
# [13] = target: PUM1 PUF domain R3-HRS (Homo sapiens, UniProt Q14671 828-1176, C935H;Q939S)
# In short: as §1
# [14] = target: PUM1 PUF domain R3-TRL (Homo sapiens, UniProt Q14671 828-1176, C935T;Q939L)
# In short: as §1
# [15] = target: T2, PUM1 PUF domain R6-HYR (Homo sapiens, UniProt Q14671 828-1176, N1043H;Q1047R)
# T2 sequence: T1 sequence with F216H, W217Y
# In short: as §1
# [16] = target: PUM1 PUF domain R5-ERA (Homo sapiens, UniProt Q14671 828-1176, C1007E;Q1011A)
# In short: as §1
# [17] = target: PUM1 PUF domain R5-DWE (Homo sapiens, UniProt Q14671 828-1176, C1007D;R1008W;Q1011E)
# In short: as §1
# [18] = target: PUM1 PUF domain R3-QFR (Homo sapiens, UniProt Q14671 828-1176, C935Q;R936F;Q939R)
# In short: as §1
# [19] = target: PUM1 PUF domain R2-IFA (Homo sapiens, UniProt Q14671 828-1176, N899I;Y900F;Q903A)
# In short: as §1
# [20] = target: PUM1 PUF domain R5-QNS (Homo sapiens, UniProt Q14671 828-1176, C1007Q;R1008N;Q1011S)
# In short: as §1
sequence,measurement,setting,value
GGCUAGAACUAGUGGAUCCCCCGGCGCCCGGCGGCUCGAGCCCGGGUAAGUGUAAAUCGUCUGCAUGCCGCCGGGCGCCAUGCCUGCAGGUCGACUCUAGAAAACAUG,binding signal,[1],2.84 log2 enrichment (interaction score)
same,binding signal,[2],5.16 log2 enrichment (interaction score)
GGCUAGAACUAGUGGAUCCCCCGGCGCCCGGCGGCUCGAGCCCGGGUAAGCGUAAAUAGUCUGCAUGCCGCCGGGCGCCAUGCCUGCAGGUCGACUCUAGAAAACAUG,binding signal,[3],2.76 log2 enrichment (interaction score)
same,binding signal,[4],4.45 log2 enrichment (interaction score)
GGCUAGAACUAGUGGAUCCCCCGGCGCCCGGCGGCUCGAGCCCGGGUAAGUAUAAAUAGUCUGCAUGCCGCCGGGCGCCAUGCCUGCAGGUCGACUCUAGAAAACAUG,binding signal,[5],2.59 log2 enrichment (interaction score)
GGCUAGAACUAGUGGAUCCCCCGGCGCCCGGCGGCUCGAGCCCGGGUAAGUGAAAAUAGUCUGCAUGCCGCCGGGCGCCAUGCCUGCAGGUCGACUCUAGAAAACAUG,binding signal,[6],4.17 log2 enrichment (interaction score)
GGCUAGAACUAGUGGAUCCCCCGGCGCCCGGCGGCUCGAGCCCGGGUAAGUGUAAAUGGUCUGCAUGCCGCCGGGCGCCAUGCCUGCAGGUCGACUCUAGAAAACAUG,binding signal,[2],2.27 log2 enrichment (interaction score)
GGCUAGAACUAGUGGAUCCCCCGGCGCCCGGCGGCUCGAGCCCGGGUAAGUGUACAUAGUCUGCAUGCCGCCGGGCGCCAUGCCUGCAGGUCGACUCUAGAAAACAUG,binding signal,[7],5.06 log2 enrichment (interaction score)
same,binding signal,[8],5.54 log2 enrichment (interaction score)
GGCUAGAACUAGUGGAUCCCCCGGCGCCCGGCGGCUCGAGCCCGGGUAAGUUUAAAUAGUCUGCAUGCCGCCGGGCGCCAUGCCUGCAGGUCGACUCUAGAAAACAUG,binding signal,[9],3.97 log2 enrichment (interaction score)
same,binding signal,[10],3.07 log2 enrichment (interaction score)
GGCUAGAACUAGUGGAUCCCCCGGCGCCCGGCGGCUCGAGCCCGGGUAAGUGUAAGUAGUCUGCAUGCCGCCGGGCGCCAUGCCUGCAGGUCGACUCUAGAAAACAUG,binding signal,[11],2.38 log2 enrichment (interaction score)
same,binding signal,[12],1.73 log2 enrichment (interaction score)
same,binding signal,[13],2.22 log2 enrichment (interaction score)
GGCUAGAACUAGUGGAUCCCCCGGCGCCCGGCGGCUCGAGCCCGGGUAAGUGUAAUUAGUCUGCAUGCCGCCGGGCGCCAUGCCUGCAGGUCGACUCUAGAAAACAUG,binding signal,[11],2.9 log2 enrichment (interaction score)
same,binding signal,[14],0.95 log2 enrichment (interaction score)
same,binding signal,[12],1.26 log2 enrichment (interaction score)
GGCUAGAACUAGUGGAUCCCCCGGCGCCCGGCGGCUCGAGCCCGGGUAAGUGUAAAUAGUCUGCAUGCCGCCGGGCGCCAUGCCUGCAGGUCGACUCUAGAAAACAUG,binding signal,[15],5.76 log2 enrichment (interaction score)
same,binding signal,[6],5.25 log2 enrichment (interaction score)
same,binding signal,[3],1.3 log2 enrichment (interaction score)
same,binding signal,[14],2.97 log2 enrichment (interaction score)
same,binding signal,[16],3.08 log2 enrichment (interaction score)
same,binding signal,[17],3.79 log2 enrichment (interaction score)
same,binding signal,[12],2.84 log2 enrichment (interaction score)
same,binding signal,[7],4.99 log2 enrichment (interaction score)
same,binding signal,[8],1.17 log2 enrichment (interaction score)
GGCUAGAACUAGUGGAUCCCCCGGCGCCCGGCGGCUCGAGCCCGGGUAAGUGUAACUAGUCUGCAUGCCGCCGGGCGCCAUGCCUGCAGGUCGACUCUAGAAAACAUG,binding signal,[18],7.11 log2 enrichment (interaction score)
GGCUAGAACUAGUGGAUCCCCCGGCGCCCGGCGGCUCGAGCCCGGGUAAGUGUAAAAAGUCUGCAUGCCGCCGGGCGCCAUGCCUGCAGGUCGACUCUAGAAAACAUG,binding signal,[19],4.76 log2 enrichment (interaction score)
GGCUAGAACUAGUGGAUCCCCCGGCGCCCGGCGGCUCGAGCCCGGGUAAGUGUCAAUAGUCUGCAUGCCGCCGGGCGCCAUGCCUGCAGGUCGACUCUAGAAAACAUG,binding signal,[16],0.84 log2 enrichment (interaction score)
GGCUAGAACUAGUGGAUCCCCCGGCGCCCGGCGGCUCGAGCCCGGGUAAGUGUGAAUAGUCUGCAUGCCGCCGGGCGCCAUGCCUGCAGGUCGACUCUAGAAAACAUG,binding signal,[16],2.24 log2 enrichment (interaction score)
GGCUAGAACUAGUGGAUCCCCCGGCGCCCGGCGGCUCGAGCCCGGGUAAGUGUAAAUUGUCUGCAUGCCGCCGGGCGCCAUGCCUGCAGGUCGACUCUAGAAAACAUG,binding signal,[1],2.56 log2 enrichment (interaction score)
same,binding signal,[2],4.41 log2 enrichment (interaction score)
GGCUAGAACUAGUGGAUCCCCCGGCGCCCGGCGGCUCGAGCCCGGGUAAGUGUUAAUAGUCUGCAUGCCGCCGGGCGCCAUGCCUGCAGGUCGACUCUAGAAAACAUG,binding signal,[20],3.13 log2 enrichment (interaction score)
same,binding signal,[16],1.72 log2 enrichment (interaction score)
GGCUAGAACUAGUGGAUCCCCCGGCGCCCGGCGGCUCGAGCCCGGGUAAGUCUAAAUAGUCUGCAUGCCGCCGGGCGCCAUGCCUGCAGGUCGACUCUAGAAAACAUG,binding signal,[9],0.8 log2 enrichment (interaction score)
same,binding signal,[10],1.99 log2 enrichment (interaction score)
